Reference: PubChem BioAssay (NCI)
About 83,000 compounds went through this panel and 20% of them were active in at least one assay; those are over-represented in the sample as a whole.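 48-hour exposure, single concentration, 96-well plates; percent growth endpoint where 0 means no net growth. Active: below 10.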 Values without a mark were called inactive. Activity calls are given as the source filed them.

test system: HL-60(TB) leukemia; test: NCI-60 one-dose screen, 48 h (100 = growth as untreated, 0 = no growth, -100 = all killed); conditions: 10 µM unless noted

Question: For `COc1cc2oc(-c3cccc(C(=O)Nc4ccc(Cl)cc4)c3)cc(=O)c2c(OCCN)c1OC`, which growth is on record?
Answer: -56.5% (active)

Question: How did the growth turn out when `Cc1ccc(C2CC(c3ccc(S(=O)(=O)NCCNc4nc(Nc5ccc(F)cc5)nc(N(C)C)n4)cc3)=Nc3c(N)nc(N)nc3N2)cc1` (stereo not drawn) was run?
Answer: -10.4% (active)

Question: How did the growth turn out when `O=C1NC(=NC23CC4CC(CC(C4)C2)C3)N/C1=C\c1ccc2ncsc2c1` was run?
Answer: -16.1% (active)

Question: With `COc1cc(NC(=O)C(C)C)ccc1C(=O)NC(=S)Nc1ccc(S(N)(=O)=O)cc1` as the compound, how does the growth read?
Answer: 92.5%

Question: For `Nc1cc2ccccc2c(=O)n1NC(=O)c1ccccc1`, which growth is on record?
Answer: 101%

Question: `CN(C(=O)c1ccc(C(F)(F)F)cc1C(F)(F)F)c1sc2c(c1C#N)CCC(=O)C2` was tested. Which growth did it give?
Answer: 55.3%

Question: How did the growth turn out when `CS(=O)(=O)Nc1cncc(-c2ccc3ncnc(NCc4ccccc4)c3c2)c1` was run?
Answer: 54.6%

Question: With `CN(C)c1ccnc(CNCCSC2(c3ccc(C(F)(F)F)cc3)c3ccccc3C=Cc3ccccc32)c1` as the compound, how does the growth read?
Answer: -34.1% (active)

Question: `O=C1CCC(N2Cc3c(NCc4ccc(-c5ccccc5)cc4)cccc3C2=O)C(=O)N1` (stereo not drawn) was tested. Which growth did it give?
Answer: 10.7%

Question: Which growth does the source give for `O=C(COc1ccc(NC(=O)Nc2ccccc2)cc1)N=Nc1c(O)[nH]c2ccc([N+](=O)[O-])cc12` here?
Answer: 23.4%

Question: For `NS(=O)(=O)c1ccc(CCNC(=O)CSc2ccc(-c3ccc(Br)cc3)nn2)cc1`, which growth is on record?
Answer: 55.4%

Question: How did the growth turn out when `Cn1cc(-c2cc(N)n3nc(-c4cn(C)c5ccccc45)cc3n2)c2cc(F)ccc21` was run?
Answer: -20.1% (active)

Question: With `O=C(CSc1nnc(-c2c[nH]c3ccccc23)n1-c1ccccc1)Nc1ccc(C(=O)/C=C/c2cccc([N+](=O)[O-])c2)cc1` as the compound, how does the growth read?
Answer: 86.8%

Question: How did the growth turn out when `CN(C)c1nc(NCCNS(=O)(=O)c2ccc(C(=O)/C=C/c3ccccc3)cc2)nc(N2CCOCC2)n1` was run?
Answer: 33%

Question: With `O=C(Nc1ccc(OCc2ccc(Cl)cc2)cc1)Nc1ccc(Cl)c(C(F)(F)F)c1` as the compound, how does the growth read?
Answer: 0.65% (active)

Question: How did the growth turn out when `COc1cc(NC(=O)c2cccc(C3CCc4c(cc(OC)c(OC)c4OC)O3)c2)cc(OC)c1OC` (stereo not drawn) was run?
Answer: 4.25% (active)

Question: `CC1CCc2c(sc3nc(SCC(=O)c4cccc(Br)c4)n(-c4ccccc4)c(=O)c23)C1` (stereo not drawn) was tested. Which growth did it give?
Answer: 64.7%

Question: For `Cc1ccc2c(c1)C(=O)/C(=C/c1ccc([N+](=O)[O-])cc1)S2`, which growth is on record?
Answer: 107%

Question: For `O=c1oc2ccc(Br)cc2cc1C1=CSc2nc3sc4c(c3c(=O)n2N=C1)CCCC4`, which growth is on record?
Answer: 45.4%

Question: How did the growth turn out when `CCN1CCN(Cc2ccc(NC(=O)c3cccc(-n4cc(-c5ccc(NC(C)=O)nc5)nn4)c3)cc2C(F)(F)F)CC1` was run?
Answer: 65.4%

Question: Which growth does the source give for `COc1ccc(/C=C/c2nc3ccccc3nc2Nc2cccc(C)c2)cc1` here?
Answer: 92.8%

Question: With `CC1(C)[C@@H](NCO)CC[C@]2(C)[C@H]3C(=O)C=C4[C@@H]5C[C@](C)(CO)CC[C@]5(C)CC[C@@]4(C)[C@]3(C)CC[C@@H]12` as the compound, how does the growth read?
Answer: 58.2%

Question: `CCS(=O)(=O)N1CCCC(C(=O)Nc2nc3ccc(NC(=O)c4ccc(F)c(OC)c4F)cc3s2)C1` (stereo not drawn) was tested. Which growth did it give?
Answer: 53.9%

Question: With `N#Cc1ccc(-c2nn(-c3ccc(C(=O)O)cc3)cc2CNc2cc(Cl)cc(Cl)c2)cc1` as the compound, how does the growth read?
Answer: 29.5%

Question: How did the growth turn out when `COc1cccc(/C=N/NC(=O)c2ccc3nc(-c4ccc(Cl)cc4)[nH]c3c2)c1O` was run?
Answer: -43.4% (active)

Question: For `N#C/C(=C1/C(=O)Nc2ccccc21)c1nnc(NC(=O)c2ccc(-n3c(=O)[nH]c4ccccc4c3=O)cc2)s1`, which growth is on record?
Answer: 7.15% (active)

Question: `CN(C)c1nc(NCCNS(=O)(=O)c2ccc(C3=Nc4c(N)nc(N)nc4NC(c4ccccc4)C3)cc2)nc(Nc2ccc(F)cc2)n1` (stereo not drawn) was tested. Which growth did it give?
Answer: -6.76% (active)

Question: For `NS(=O)(=O)c1ccc(-n2cc(-c3cccc(NC(=O)c4cc(C(F)(F)F)cc(C(F)(F)F)c4)c3)nn2)cc1`, which growth is on record?
Answer: 63.4%

Question: How did the growth turn out when `COc1cc(/C=C/C(=O)c2ccc(S(=O)(=O)NCCNc3nc(N(C)C)nc(N4CCOCC4)n3)cc2)cc(OC)c1OC` was run?
Answer: -64.8% (active)

Question: How did the growth turn out when `Cc1cccc(-c2nc(Nc3ccc(C)c(S(N)(=O)=O)c3)c3ccccc3n2)c1` was run?
Answer: 26%

Question: `CO[C@@H]1CSSC1Cn1nc(-c2ccc(Oc3ccccc3)cc2)c2c(N)ncnc21` (stereo partly drawn) was tested. Which growth did it give?
Answer: 13.3%

Question: `CSc1ccc(C(=O)Nc2ccc3nnn(/C(C#N)=C/c4ccccn4)c3c2)cc1` was tested. Which growth did it give?
Answer: 6.83% (active)

Question: `COc1ccc(-c2ccnc(SCc3cc4cc(OC)ccc4[nH]c3=O)n2)cc1` was tested. Which growth did it give?
Answer: -8.43% (active)
